These results are taken from PubChem BioAssay.

A word on the inhibition: it is the relative decrease from the control value, in per cent.

Molecules are shown by their SMILES. The source made the active and inactive calls.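 The calls were made as follows, unless noted: active = NADPH fluorescence slope more negative than the mean of all samples by about 3 SD, 99.7% confidence; inactive = the rest.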

Assay [1] can be described thus: inhibitors of TNFa-induced NFkB p65 translocation, primary screen, imaging, HUVEC, MLSMR starter and 10KST1 sets (AID 438;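 active = inhibition above 20% together with a positive visual image hit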;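 also: compound added about 3h40 before a 20 min TNFalpha stimulation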;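 as to inhibition: signal is the nuclear over cytoplasmic p65 intensity ratio per well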). The settings on record: HUVEC TNFa-induced p65 nuclear translocation; cell count: measured here: nuclei count (cytotoxicity indicator), at 2.08 µM; inhibition: at 2 µM, stronger effect = higher value, 0% TNFa-plus-vehicle, 100% no-TNFa wells.
The nature of assay [2]: inhibitors of mutant huntingtin aggregation, primary screen, imaging, exon1htt(103Q)mCFP cells, high-content imaging (AID 483;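 active = visual image review flags a hit and inhibition of aggregation exceeds 20%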;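 also: compound exposure lasted 3 days before fixation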;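 as to nuclei count: percent of the per-plate median nuclei count of sample wells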). The settings on record: exon1htt(103Q)mCFP cell line, aggregate imaging, at 2 µM; inhibition of aggregation: stronger effect = higher value; nuclei count: measured here: cell count, toxicity.
The nature of assay [3]: inhibitors of E-selectin induction by TNFa, primary screen, imaging, HUVEC, immunofluorescence, MLSMR starter and 10KST1 sets (AID 487;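 active = visually confirmed hit in the image check and inhibition above 20%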;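 as to inhibition: signal is fraction of cell area covered by stained E-selectin grains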;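 as to nuclei count: 100% = median nuclei count of all wells on the same plate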). To be noted: HUVEC TNFalpha-induced E-selectin immunofluorescence imaging, at 2 µM; inhibition: stronger effect = higher value; nuclei count: measured here: cell number, toxicity.
Assay [4] concerns the target Voltage-gated potassium channel subunit beta-2 (Rattus norvegicus) (UniProt P62483). In words: KvBeta enzyme negative modulators, primary screen, biochemical, NADPH fluorescence (AID 622;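 active = fluorescence slope higher than the sample average by over 3 SD, cut at about -0.22 in these data, passing the limit was not always enough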;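 also: slope of raw intensity against log time taken from 70 to 1610 s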). To be noted: recombinant KvBeta, 4-cyanobenzaldehyde reduction, at 10 µM, stronger effect = higher value.
For assay [5] the target is unchanged. Briefly: KvBeta positive modulators, primary screen, biochemical, NADPH fluorescence (AID 623).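 Also: fluorescence intensity change per second fitted from 20 to 320 s.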 To be noted: Recombinant KvBeta, NADPH fluorescence decrease slope, 10 min; at 10 µM; stronger effect = lower value.
The target of assay [6] is Alpha-2C adrenergic receptor (Homo sapiens) (UniProt P18825). Briefly: modulators of alpha2C/GIRK thallium flux, primary screen, cell-based, HEK293 alpha2C/GIRK1/2 (AID 624;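 active = fluorescence slope after compound addition differing from the mean of all screened samples at 99.7% confidence, in either direction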;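 also: slope of fluorescence ratio to pre-addition baseline per second over 15 to 24 s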). The settings on record: thallium flux BTC fluorescence, at 10 µM, actives lie on both sides.
Sequence of Alpha-2C adrenergic receptor (Homo sapiens) (P18825 whole entry, looked up): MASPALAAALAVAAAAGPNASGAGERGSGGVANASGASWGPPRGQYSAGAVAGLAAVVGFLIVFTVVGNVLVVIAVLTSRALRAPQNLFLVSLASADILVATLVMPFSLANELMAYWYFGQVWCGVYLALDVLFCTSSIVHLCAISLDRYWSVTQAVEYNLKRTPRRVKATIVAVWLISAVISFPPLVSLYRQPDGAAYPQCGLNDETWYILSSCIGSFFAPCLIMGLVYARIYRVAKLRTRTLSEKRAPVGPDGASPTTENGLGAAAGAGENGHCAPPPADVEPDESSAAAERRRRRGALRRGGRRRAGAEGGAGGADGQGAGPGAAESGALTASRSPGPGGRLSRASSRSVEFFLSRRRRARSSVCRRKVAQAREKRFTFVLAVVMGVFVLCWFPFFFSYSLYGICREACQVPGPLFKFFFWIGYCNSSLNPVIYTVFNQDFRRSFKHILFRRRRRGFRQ
A short description of assay [7]: inhibitors of Sendai virus-induced IRF3 signaling, primary screen, TLR/RLR signaling modifier project, cell-based, Sendai virus stimulus, luciferase, 10K MLSCN set (AID 602276;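 active = inhibition at or above 50% at 10 µM; inactive = inhibition below 50%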;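 also: firefly luciferase from ISG56 promoter only with Renilla not read in this screen; 0% = Sendai virus plus DMSO and 100% = medium plus DMSO without virus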). The settings on record: HEK293 RL24 IRF3 luciferase reporter, at 10 µM, stronger effect = higher value. (Reporter assays use an easily measured gene product as a stand-in for the process of interest.)

Assay [8] can be described thus: inhibitors of poly I:C-induced TLR3 signaling, primary screen, cell-based, poly I:C stimulus, luciferase, 10K MLSCN set (AID 602277;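 active = inhibition of the reporter signal at or above 50%; inactive = inhibition below 50%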). To be noted: HEK293-TLR3 RL24 IRF3 luciferase reporter, at 10 µM, stronger effect = higher value.

Sequence of Voltage-gated potassium channel subunit beta-2 (Rattus norvegicus) (P62483 whole entry, looked up): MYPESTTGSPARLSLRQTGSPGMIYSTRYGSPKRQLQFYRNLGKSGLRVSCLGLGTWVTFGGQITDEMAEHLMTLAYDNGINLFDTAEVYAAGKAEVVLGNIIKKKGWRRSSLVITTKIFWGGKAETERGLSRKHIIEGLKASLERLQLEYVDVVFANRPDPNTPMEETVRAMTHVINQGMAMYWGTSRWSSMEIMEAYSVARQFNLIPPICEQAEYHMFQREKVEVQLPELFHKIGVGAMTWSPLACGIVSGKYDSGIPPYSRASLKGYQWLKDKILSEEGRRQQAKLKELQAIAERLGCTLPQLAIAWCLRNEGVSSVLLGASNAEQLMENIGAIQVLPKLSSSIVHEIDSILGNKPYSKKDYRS

With `COc1cccc(NC(=O)c2nnn(Cc3ccc(Br)cc3F)c2N)c1`, the cell count in assay [1] came out at 674. The inhibition in assay [1] was -2.8% (inactive); in assay [3], -61.5% (inactive); in assay [7] it was 16.4% (inactive); in assay [8], 9.8% (inactive). The inhibition of aggregation in assay [2] was 28.1% (inactive). The nuclei count was determined as 109% in assay [2] and 108% in assay [3]. Also, the fluorescence slope in assay [4] was -0.484 (inactive). Also, the NADPH fluorescence slope in assay [5] is -4e-05 (inactive). In assay [6], the slope is 0.00669 (inactive).
For `COCCNC(=O)CCCCCN1C(=O)CCC1=O`, the cell count in assay [1] is 221. The inhibition in assay [1] was -7.7% (inactive); in assay [3], 25.1% (inactive); in assay [7], 11.6% (inactive); in assay [8], 24.9% (inactive). Also, the inhibition of aggregation in assay [2] was -8.5% (inactive). The nuclei count was found to be 85.3% in assay [2] and 71.9% in assay [3]. Further, the fluorescence slope in assay [4] was -0.595 (inactive). The NADPH fluorescence slope in assay [5] is -5.1e-05 (inactive). Further, in assay [6], the slope was 0.00625 (inactive).
In the case of `Cc1cc(C(=O)Nc2sc3c(c2C#N)CCCCC3)cs1`, the cell count in assay [1] came to 651. For the same compound, the inhibition in assay [1] is 6% (inactive); in assay [3], -7.5% (inactive); in assay [7], -33.9% (inactive); in assay [8] it was -119% (inactive). Also, the inhibition of aggregation in assay [2] was -8.1% (inactive). The nuclei count turned out to be 107% in assay [2] and 100% in assay [3]. Moreover, the fluorescence slope in assay [4] was -0.581 (inactive). Moreover, the NADPH fluorescence slope in assay [5] was -1.2e-05 (inactive). In addition, in assay [6], the slope was 0.00236 (inactive).
In the case of `COc1cccc(-c2nnc(SCC(=O)N3CCCc4ccccc43)o2)c1`, in assay [1], the cell count was 642. In addition, the inhibition in assay [1] is 3.6% (inactive); in assay [3], -56.4% (inactive); in assay [7], 5.85% (inactive); in assay [8] it was 26.1% (inactive). Moreover, the inhibition of aggregation in assay [2] is -6.3% (inactive). For the same compound, the nuclei count in assay [2] amounted to 100%; in assay [3], 109%. For the same compound, in assay [4], the fluorescence slope was -0.378 (inactive). Besides, in assay [5], the NADPH fluorescence slope is -5e-05 (inactive). For the same compound, in assay [6], the slope was 0.00375 (inactive).
As to `OC(CN1CCOCC1)Cn1c(-c2cccc(Cl)c2)nc2ccccc21` (centres undefined), the cell count in assay [1] came to 500. Also, the inhibition in assay [1] is -2.9% (inactive); in assay [3], -39.6% (inactive); in assay [7], 10.2% (inactive); in assay [8], 32.2% (inactive). For the same compound, the inhibition of aggregation in assay [2] was -7.7% (inactive). Also, the nuclei count in assay [2] was found to be 108%; in assay [3], 112%. For the same compound, the fluorescence slope in assay [4] is -0.598 (inactive). Besides, the NADPH fluorescence slope in assay [5] was 1.9e-05 (inactive). Besides, the slope in assay [6] was 0.00704 (inactive).
Consider `COc1ccc(N2CCN(C(=O)CCNS(=O)(=O)c3ccc(Br)s3)CC2)cc1`, for which the cell count in assay [1] stood at 338. Moreover, the inhibition is 2.9% (inactive) in assay [1], -297% (inactive) in assay [3], 7.87% (inactive) in assay [7] and 12.4% (inactive) in assay [8]. Besides, the inhibition of aggregation in assay [2] was -0.1% (inactive). The nuclei count was found to be 101% in assay [2] and 108% in assay [3]. Besides, the fluorescence slope in assay [4] was -0.423 (inactive). Besides, the NADPH fluorescence slope in assay [5] was -0.000118 (inactive). Moreover, the slope in assay [6] is 0.00529 (inactive).
On to `COc1ccccc1N1CCN(C(CNS(=O)(=O)c2cc(F)ccc2F)c2cccnc2)CC1` (centres undefined), for which, in assay [1], the cell count was found to be 557. For the same compound, the inhibition in assay [1] was 7.2% (inactive); in assay [3], -5% (inactive); in assay [7], 9.38% (inactive); in assay [8], 22.5% (inactive). Also, the inhibition of aggregation in assay [2] is -5.9% (inactive). Also, the nuclei count in assay [2] was 96.7%; in assay [3], 108%. Besides, in assay [4], the fluorescence slope was -0.359 (inactive). In addition, the NADPH fluorescence slope in assay [5] was -5.8e-05 (inactive). In addition, the slope in assay [6] is 0.00529 (inactive).
With `CS(=O)(=O)NCc1nnc(SCC(=O)NC2CCCCC2)n1-c1ccc(F)cc1`, the cell count in assay [1] was 820. For the same compound, the inhibition in assay [1] was -5.5% (inactive); in assay [3], -5.8% (inactive); in assay [7], 16.2% (inactive); in assay [8], 26.3% (inactive). For the same compound, the inhibition of aggregation in assay [2] was -0.9% (inactive). Also, the values for the nuclei count in assay [2] and in assay [3] were 111% and 128%, respectively. The fluorescence slope in assay [4] was -0.388 (inactive). In addition, the NADPH fluorescence slope in assay [5] is -5.9e-05 (inactive). Moreover, the slope in assay [6] is 0.00498 (inactive).
For the compound `CC(=O)c1cccc(NC(=O)NCc2ccccn2)c1`, the cell count in assay [1] came out at 655. Moreover, the inhibition is -6.1% (inactive) in assay [1], -41.1% (inactive) in assay [3], -8.72% (inactive) in assay [7] and -125% (inactive) in assay [8]. For the same compound, the inhibition of aggregation in assay [2] is -1.1% (inactive). The figures for the nuclei count in assay [2] and in assay [3] were 132% and 119%, respectively. Also, in assay [4], the fluorescence slope was -0.424 (inactive). Also, the NADPH fluorescence slope in assay [5] is -4.2e-05 (inactive). Also, in assay [6], the slope was 0.00223 (inactive).
With `O=C(Cn1c(C(=O)NCC2CCCO2)cc2sccc21)c1ccccc1` (centres undefined), the cell count in assay [1] turned out to be 280. The inhibition in assay [1] is -13.4% (inactive); in assay [3], -77.7% (inactive); in assay [7], 5.12% (inactive); in assay [8], 4.66% (inactive). Further, the inhibition of aggregation in assay [2] is 20.2% (inactive). The nuclei count in assay [2] came out at 80%; in assay [3], 99.3%. In addition, the fluorescence slope in assay [4] is -0.611 (inactive). Moreover, the NADPH fluorescence slope in assay [5] is 5.3e-06 (inactive). Besides, the slope in assay [6] was 0.00924 (inactive).
Consider `CCN(CCCNC(=O)C1CCCN(S(=O)(=O)c2cnc[nH]2)C1)c1ccccc1` (centres undefined), for which, in assay [1], the cell count came to 611. Moreover, the inhibition in assay [1] was 21.8% (inactive); in assay [3], -91.6% (inactive); in assay [7] it was 5.83% (inactive); in assay [8], 7.07% (inactive). Further, the inhibition of aggregation in assay [2] is -4.7% (inactive). The nuclei count was determined as 100% in assay [2] and 142% in assay [3]. In addition, the fluorescence slope in assay [4] is -0.507 (inactive). For the same compound, in assay [5], the NADPH fluorescence slope was -2.4e-05 (inactive). In addition, the slope in assay [6] is 0.00623 (inactive).
`O=C(NCc1ccc2c(c1)OCO2)c1ccc(NS(=O)(=O)c2ccc3c(c2)OCCO3)cc1`: the cell count in assay [1] is 499. For the same compound, the inhibition was -22.3% (inactive) in assay [1], -0.9% (inactive) in assay [3], 10.8% (inactive) in assay [7] and 17.5% (inactive) in assay [8]. Besides, the inhibition of aggregation in assay [2] was 20.4% (inactive). Besides, the figures for the nuclei count in assay [2] and in assay [3] were 104% and 128%, respectively. Moreover, the fluorescence slope in assay [4] is -0.615 (inactive). Further, the NADPH fluorescence slope in assay [5] is -2.7e-05 (inactive). For the same compound, in assay [6], the slope was 0.00624 (inactive).
Consider `CCOC(=O)c1cccc(NC(=O)CSc2nc3cccnc3n2C)c1`, for which the cell count in assay [1] stood at 782. For the same compound, the inhibition in assay [1] was -8.4% (inactive); in assay [3] it was -14.2% (inactive); in assay [7], -4.22% (inactive); in assay [8], -23.7% (inactive). For the same compound, the inhibition of aggregation in assay [2] is 0.7% (inactive). Further, the nuclei count turned out to be 111% in assay [2] and 105% in assay [3]. Further, in assay [4], the fluorescence slope was -0.526 (inactive). In addition, in assay [5], the NADPH fluorescence slope was 4.1e-06 (inactive). The slope in assay [6] is 0.00563 (inactive).
In the case of `COc1ccc(N2C(=O)C3C4C=CC(C4)C3C2=O)nn1` (centres undefined), the cell count in assay [1] came to 719. In addition, the inhibition in assay [1] is -5.5% (inactive); in assay [3], -182% (inactive); in assay [7], 11.4% (inactive); in assay [8], 23.1% (inactive). For the same compound, the inhibition of aggregation in assay [2] is -9.5% (inactive). Besides, the results for the nuclei count in assay [2] and in assay [3] were 100% and 142%, respectively. The fluorescence slope in assay [4] is -0.44 (inactive). The NADPH fluorescence slope in assay [5] is -0.000108 (inactive). Further, the slope in assay [6] is 0.00628 (inactive).
